The record followed here is PubChem BioAssay (NCI).

SMILES strings stand for the structures. The panel holds about 83,000 compounds, 20% with a hit somewhere; the sample as a whole holds those more often.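 Each cell line was grown in a 96-well plate and treated with one concentration of compound for 48 hours. Values below 10 were considered active.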 Unmarked numbers belong to inactive results. Activity calls are given as the source filed them.

Some test systems named below: BT-549 breast; MDA-MB-435 melanoma; SW-620 colon; MCF7 breast; HCT-116 colon; HCC-2998 colon; KM12 colon.
Holding throughout (assay): NCI-60 one-dose screen, 48 h (100 = growth as untreated, 0 = no growth, -100 = all killed)
Holding throughout (details): 10 µM unless noted

In the case of `C=C1C(=O)O[C@H]2[C@H]1CC/C(COC(=O)/C=C/c1cccnc1)=C\CC[C@@]1(C)O[C@@H]21`, the growth in the assay on BT-549 breast was 20.5%; in the assay with MDA-MB-435 melanoma it was 27.7%; in the assay with SW-620 colon, -32% (active); in the assay with MCF7 breast, 11.9%; in the assay with HCT-116 colon it was -66.3% (active); with HCC-2998 colon, 94.8%. Also, the growth in the assay on KM12 colon was 79.4%.

As to `COC(=O)c1ccc2c(c1)NC(=O)[C@@H]1CCCN21`, the growth is 87.2% in the assay on BT-549 breast; 100% in the assay on MDA-MB-435 melanoma; 96.8% with SW-620 colon; 73.9% in the assay with MCF7 breast; 93.8% with HCT-116 colon; 109% in the assay with HCC-2998 colon. In addition, the growth with KM12 colon is 101%.

As for `CN(C)c1ccc(-c2ccc3[nH]c(=O)nc(-c4ccc(F)cc4)c3c2)cn1`, the growth is 40.6% in the assay on BT-549 breast; 2.63% (active) with MDA-MB-435 melanoma; 29.8% in the assay on SW-620 colon; 29.4% in the assay on MCF7 breast; 22.2% in the assay with HCT-116 colon; 84.3% in the assay with HCC-2998 colon. The growth with KM12 colon is 31.5%.

For `CCOCc1nc2ccccc2c(=O)[nH]1`, the growth in the assay with BT-549 breast was 106%; in the assay with MDA-MB-435 melanoma, 103%; in the assay with SW-620 colon, 97.1%; in the assay on MCF7 breast, 94.9%; with HCT-116 colon, 98%; with HCC-2998 colon, 105%. Moreover, in the assay with KM12 colon, the growth is 103%.

Take `C[C@H]1[C@H](C)CC[C@]2(C(=O)OCCCC[P+](c3ccccc3)(c3ccccc3)c3ccccc3)CC[C@]3(C)C(=CC[C@@H]4[C@@]5(C)CC[C@H](OC(=O)C(Cl)Cl)C(C)(C)[C@@H]5CC[C@]43C)[C@H]12`: the growth was -87.1% (active) with BT-549 breast; -91.4% (active) with MDA-MB-435 melanoma; -71.3% (active) with SW-620 colon; -38.1% (active) with MCF7 breast; -89.2% (active) in the assay with HCT-116 colon; -84.8% (active) in the assay with HCC-2998 colon. The growth in the assay on KM12 colon was -85.7% (active).

On to `O=C(NC[C@H](O)CN1CCc2ccccc2C1)c1cc(NC2COC2)ncn1`, for which the growth in the assay with BT-549 breast was 97.8%; in the assay on MDA-MB-435 melanoma, 95.1%; with SW-620 colon, 93.8%; in the assay with MCF7 breast it was 80.2%; in the assay with HCT-116 colon, 86.7%; with HCC-2998 colon, 98.8%. In addition, the growth in the assay on KM12 colon was 98.1%.

For the compound `COc1ccc(C2CC(c3ccc(OC)cc3O)=NN2c2ccc(S(N)(=O)=O)cc2)cc1` (configuration not stated), the growth in the assay with BT-549 breast was 58.2%; in the assay with MDA-MB-435 melanoma, 36.8%; in the assay on SW-620 colon, 50.6%; with MCF7 breast, 13.7%; with HCT-116 colon it was 20.5%; in the assay with HCC-2998 colon it was 54.4%. For the same compound, in the assay on KM12 colon, the growth is 23.7%.

In the case of `O=[N+]([O-])c1ccc(Oc2ccc(-c3ccccc3)cc2)cc1`, the growth was 79.6% in the assay with BT-549 breast; 101% in the assay with MDA-MB-435 melanoma; 99% in the assay with SW-620 colon; 84.4% in the assay on MCF7 breast; 73.4% in the assay with HCT-116 colon; 92.2% in the assay on HCC-2998 colon. Besides, in the assay with KM12 colon, the growth is 89.5%.

Take `CCOC(=O)NC(Cc1ccccc1)c1ccccc1` (configuration not stated): the growth in the assay with BT-549 breast was 96.5%; in the assay with MDA-MB-435 melanoma, 114%; in the assay on SW-620 colon, 95.2%; with MCF7 breast, 101%; with HCT-116 colon it was 96%; in the assay with HCC-2998 colon it was 104%. In addition, the growth with KM12 colon was 110%.

On to `C=C1C(=O)O[C@H]2[C@H]1CC/C(COC(=O)c1cccnc1)=C\CC[C@@]1(C)O[C@@H]21`, for which the growth in the assay with BT-549 breast was 68.4%; in the assay on MDA-MB-435 melanoma, 49.7%; in the assay on SW-620 colon it was 17.7%; in the assay with MCF7 breast, 21.4%; with HCT-116 colon, 15.9%; in the assay on HCC-2998 colon, 108%. Also, the growth with KM12 colon is 109%.

Consider `COc1cc(F)c(-c2nc3c(C)cccc3n2Cc2c(F)cccc2F)c(F)c1`, for which the growth is 98.5% with BT-549 breast; 94.8% in the assay on MDA-MB-435 melanoma; 91.6% with SW-620 colon; 78.5% in the assay with MCF7 breast; 74.6% in the assay with HCT-116 colon; 82.1% with HCC-2998 colon. Moreover, the growth in the assay with KM12 colon was 90.1%.

`COc1ccc2oc(=O)cc(-c3nc4ccc(N)cc4[nH]3)c2c1`: the growth with BT-549 breast was 77.1%; in the assay with MDA-MB-435 melanoma, 106%; in the assay on SW-620 colon, 103%; with MCF7 breast, 77.2%; with HCT-116 colon it was 88.6%; in the assay on HCC-2998 colon, 97.9%. Besides, the growth in the assay on KM12 colon is 87.7%.

On to `COc1ccc2c(c1)OC13Oc4cc(OC)ccc4C=C1CCCCC3=C2`, for which the growth is 92% in the assay on BT-549 breast; 105% in the assay on MDA-MB-435 melanoma; 90.7% with SW-620 colon; 75.2% with MCF7 breast; 73.4% with HCT-116 colon; 97.7% in the assay with HCC-2998 colon. For the same compound, the growth in the assay with KM12 colon was 94.8%.

In the case of `COc1ccc2c(c1)/C(=C1\S/C(=N/c3nnc(C)s3)NC1=O)C(=O)N2Cc1ccc(Cl)cc1`, the growth in the assay on BT-549 breast was 54.6%; in the assay with MDA-MB-435 melanoma it was 52.8%; in the assay on SW-620 colon it was 49.3%; in the assay with MCF7 breast, 45.8%; with HCT-116 colon, 31.7%; in the assay on HCC-2998 colon it was 34.2%. For the same compound, the growth with KM12 colon is 28.6%.

As to `COc1ccc(/C=C/C(=O)Nc2ncnc3nc[nH]c23)cc1`, the growth in the assay with BT-549 breast is 103%; in the assay on MDA-MB-435 melanoma it was 91.1%; in the assay with SW-620 colon, 110%; with MCF7 breast it was 78.9%; in the assay on HCT-116 colon, 101%; with HCC-2998 colon, 111%. Further, the growth in the assay on KM12 colon is 95.8%.

For the compound `C=C1C(=O)O[C@H]2[C@H]1CC/C(COC(=O)CCCCCCCC(=O)OC/C1=C/CC[C@@]3(C)O[C@H]3[C@H]3OC(=O)C(=C)[C@@H]3CC1)=C\CC[C@@]1(C)O[C@@H]21`, the growth in the assay with BT-549 breast is 25.2%; in the assay with MDA-MB-435 melanoma, 29.9%; in the assay on SW-620 colon, 7.61% (active); in the assay on MCF7 breast, 5.35% (active); in the assay on HCT-116 colon, -43.6% (active); in the assay with HCC-2998 colon it was 78.6%. In addition, the growth with KM12 colon is 46.7%.

`COc1ccc2cc(/C=C3\N=C(c4cc(OC)c(OC)c(OC)c4)OC3=O)c(OC)nc2c1`: the growth in the assay with BT-549 breast is 104%; in the assay on MDA-MB-435 melanoma, 106%; with SW-620 colon, 100%; in the assay with MCF7 breast it was 99.8%; in the assay on HCT-116 colon, 97.9%; with HCC-2998 colon, 102%. Moreover, in the assay with KM12 colon, the growth was 98.9%.

For `CCCCc1nc(Cl)c(C2CC(c3ccc(Cl)cc3)=NN2c2cc(Cl)cc(Cl)c2)[nH]1` (configuration not stated), the growth was 72% with BT-549 breast; 83.2% with MDA-MB-435 melanoma; 16.8% in the assay on SW-620 colon; 85.1% in the assay with MCF7 breast; 63.9% with HCT-116 colon; 102% in the assay with HCC-2998 colon. Further, the growth in the assay on KM12 colon was 89%.

For the compound `C/C(=N\NC(=O)c1ccncc1)c1ccc(N)cc1`, the growth was 93.2% in the assay on BT-549 breast; 102% with MDA-MB-435 melanoma; 101% with SW-620 colon; 95.9% in the assay with MCF7 breast; 99.6% in the assay with HCT-116 colon; 106% in the assay on HCC-2998 colon. In addition, the growth with KM12 colon was 106%.

As for `CC(=O)Nc1ccc2c(c1)Cc1cc(F)ccc1-2`, the growth in the assay with BT-549 breast was 93.8%; in the assay with MDA-MB-435 melanoma, 107%; in the assay on SW-620 colon, 105%; in the assay with MCF7 breast, 82.2%; with HCT-116 colon, 102%; with HCC-2998 colon it was 94.3%. The growth with KM12 colon is 95.6%.

As for `C=C1C(=O)O[C@H]2[C@H]1CC/C(COC(=O)n1ccnc1)=C\CC[C@@]1(C)O[C@@H]21`, the growth in the assay on BT-549 breast is 94.8%; in the assay with MDA-MB-435 melanoma, 99.6%; with SW-620 colon it was 71.2%; in the assay with MCF7 breast, 76.8%; in the assay on HCT-116 colon, 81.6%; with HCC-2998 colon, 104%. Moreover, the growth in the assay on KM12 colon is 105%.

For `COC1=CC=CC2(OC)C3(O)CCCc4cccc(c43)N3C(=O)COC132` (configuration not stated), the growth in the assay with BT-549 breast was 103%; in the assay with MDA-MB-435 melanoma it was 103%; in the assay on SW-620 colon, 103%; in the assay on MCF7 breast it was 96.3%; with HCT-116 colon it was 89.7%; with HCC-2998 colon it was 103%. Besides, the growth with KM12 colon was 105%.

Consider `COC(=O)CCc1cc(O)c2c(c1)[C@@H](C(=O)OC)[C@H](c1ccc(O)c(O)c1)O2`, for which the growth was 51.7% in the assay on BT-549 breast; 4.1% (active) with MDA-MB-435 melanoma; 63.8% with SW-620 colon; 23.7% with MCF7 breast; 59.5% in the assay with HCT-116 colon; 94.9% with HCC-2998 colon. Further, in the assay with KM12 colon, the growth was 55.8%.

`Cc1ccccc1NC(=O)c1sc2nc(C)c(C(C)O)cc2c1N` (configuration not stated): the growth is 57.8% in the assay on BT-549 breast; 1.71% (active) in the assay on MDA-MB-435 melanoma; 36.8% in the assay on SW-620 colon; 21% with MCF7 breast; 22% in the assay with HCT-116 colon; 67.9% with HCC-2998 colon. Also, the growth with KM12 colon is 27.7%.

On to `COCCc1n(Cc2ccc3ccccc3c2)c2ccccc2[n+]1Cc1ccc2ccccc2c1`, for which the growth in the assay with BT-549 breast is -48.5% (active); with MDA-MB-435 melanoma it was -87.5% (active); in the assay with SW-620 colon it was -73.7% (active); with MCF7 breast, -68.1% (active); with HCT-116 colon it was -81.2% (active); in the assay on HCC-2998 colon, -78.1% (active). Moreover, the growth with KM12 colon is -86.2% (active).

Regarding `O=C1C(Cl)=C(Nc2ccc3c(c2NC2=C(Cl)C(=O)c4ccccc4C2=O)C(=O)c2ccccc2C3=O)C(=O)c2ccccc21`, the growth in the assay on BT-549 breast is 42.3%; in the assay on MDA-MB-435 melanoma it was -64.7% (active); in the assay with SW-620 colon, 24.7%; in the assay on MCF7 breast, -7.63% (active); with HCT-116 colon it was 2.25% (active); in the assay on HCC-2998 colon it was 67%. In addition, the growth in the assay with KM12 colon was 39%.
